Sampled rows, rich in hits. Any-hit rate of the full collection: about 6.7%.
T cruzi growth-1: T. cruzi intracellular proliferation inhibitors, primary screen, cell-based, beta-gal Tulahuen parasites, NIH3T3 host, luminescence | T. cruzi beta-gal in NIH3T3, GalScreen luminescence, 90 h | inhibition, % at 8.34 µM | 5.9% of 77,000 active;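 active = mean inhibition above about 93%, with at least 55% of replicates each passing it, limit read from the data, passing the limit was not always enough; inconclusive = only one of those two conditions holds; inactive = neither condition holds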
Pf Dd2 inh: P. falciparum Dd2 growth inhibitors, primary screen, SYBR Green fluorescence, single dose replicates | 72 h; active compounds read low | activity change, % at 10 µM | 2.3% of 94,000 active; in the data active = activity change below about -80%; inconclusive = no clear call, values can overlap the other calls
C diff HTS: C. difficile growth inhibitors, primary screen, HTS | growth activity, negative = inhibition, % at 16 µg/mL (by protocol) | Clostridium difficile clinical isolate growth, OD600, 24 h; active compounds read low | 0.25% of 86,000 active | AID 1259249, 2017;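 active = mean growth activity at or below -80% and every replicate also at or below -80%; inconclusive = mean at or below -80% but some replicate above -80%; inactive = mean growth activity above -80%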;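 also: 0% = DMSO wells and -100% = levofloxacin 16 µg/mL wells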
T cruzi growth-2: T. cruzi intracellular proliferation inhibitors, confirmation, cell-based, NIH3T3 host, beta-gal parasite, luminescence, cherry-pick | shares compounds with T cruzi growth-1 | T. cruzi beta-gal in NIH3T3, GalScreen luminescence, 90 h | inhibition, % at 8.35 µM | 72% of 5,600 active | AID 651739, 2012;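 active = mean replicate inhibition above about 95% and at least 55% of replicates individually reaching it, limit read from the data; inconclusive = only one of the two criteria is met; inactive = neither criterion is met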
T cruzi growth-3: inhibitors of intracellular T. cruzi replication, confirmation, NIH3T3 host cells, beta-gal parasites, cherry-pick, set 2. shares compounds with T cruzi growth-1. T. cruzi beta-gal in NIH3T3, GalScreen luminescence, 90 h. inhibition, % at 2.09 µM. 21% of 5,600 active. AID 651740, 2012;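 active = mean inhibition above about 95%, with at least 55% of replicates also reaching it, limit read from the data; inconclusive = meets just one of the two conditions; inactive = meets neither condition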;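 also: plate controls were neutral control median for no effect and positive control median for full effect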
3T3 cytotox: cytotoxicity in mouse NIH/3T3 fibroblasts, confirmation, cytotoxicity control for T. cruzi proliferation inhibitor project, cell-based, cherry-pick, single point | shares compounds with T cruzi growth-1 | NIH/3T3 viability, CellTiter-Glo ATP luminescence, 90 h | cytotoxicity (signal decrease), % at 8.35 µM | 14% of 5,600 active;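 active = mean signal decrease across replicates above about 35% based on untreated-well scatter, with enough replicates individually passing, limit read from the data; inconclusive = no rule stated though some were filed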;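 also: 0% = median of neutral control wells and 100% = median of positive control wells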
3T3 cytotox 2: NIH/3T3 fibroblast cytotoxicity, confirmation, cytotoxicity control, cell-based, cherry-pick, single point, set 2; shares compounds with T cruzi growth-1; NIH/3T3 viability, CellTiter-Glo ATP luminescence, 90 h; inhibition, % at 24.9 µM; 56% of 5,600 active; AID 651744, 2012;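 active = mean loss of cell viability signal at or above a set limit, and enough replicates individually reaching it; inconclusive = meets only the mean limit or only the replicate share; inactive = meets neither condition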;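 also: 0% = median of neutral control wells and 100% = median of positive control wells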
An asterisk follows results filed as active; ? = inconclusive; nt = not tested or not shown.

SMILES | T cruzi growth-1 | Pf Dd2 inh | C diff HTS | T cruzi growth-2 | T cruzi growth-3 | 3T3 cytotox | 3T3 cytotox 2
CN1C(=O)c2cc(NC(=O)c3cccc(F)c3)ccc2OC[C@@H]2O[C@@H](CC(=O)NC3CCC3)CC[C@H]21 | -6 | -3 | -2 | nt | nt | nt | nt
COc1ccc(S(=O)(=O)N(C)C[C@H]2OCCCC[C@@H](C)Oc3ccc(NC(=O)Nc4ccc5c(c4)OCO5)cc3C(=O)N([C@H](C)CO)C[C@@H]2C)cc1 | 50 | -66 | 1 | nt | nt | nt | nt
C[C@@H]1CN([C@H](C)CO)C(=O)c2cc(-c3ccccc3)cnc2O[C@H]1CN(C)Cc1ccccc1 | -22 | -5 | -1 | nt | nt | nt | nt
C[C@@H]1CN([C@@H](C)CO)C(=O)c2cc(C#Cc3ccccn3)cnc2O[C@@H]1CN(C)Cc1cncnc1 | ? | 35 | -1 | 104* | 28 | 14 | -6
C[C@@H]1CCCCO[C@H](CN(C)S(=O)(=O)c2ccccc2)[C@@H](C)CN([C@H](C)CO)C(=O)c2cc(NS(=O)(=O)c3ccc(F)cc3)ccc2O1 | 14 | -41 | -10 | nt | nt | nt | nt
C[C@@H]1CN([C@H](C)CO)C(=O)c2cc(C#Cc3ccccn3)cnc2O[C@H]1CN(C)Cc1ccncc1 | 107* | 9 | 0 | 104* | 39 | -14 | 2
O=C(NC1CCCC1)N1CCCCN2[C@@H](CO)[C@@H](c3ccc(-c4ccccc4)cc3)[C@@H]2C1 | ? | -15 | 32 | 98* | 57 | 13 | 103*
CO[C@@H]1CN(C)C(=O)c2cc(NS(=O)(=O)c3ccc(Cl)cc3)ccc2OC[C@@H](C)N(C)C[C@H]1C | 5 | -29 | 3 | nt | nt | nt | nt
C[C@@H]1CCCCO[C@@H](CN(C)C(=O)Nc2cccc3ccccc23)[C@H](C)CN([C@@H](C)CO)C(=O)c2cc(NS(=O)(=O)c3ccc(Cl)cc3)ccc2O1 | 98* | -6 | -5 | 107* | 117* | -25 | -17
COc1ccc(CN(C)C[C@H]2OCCCC[C@H](C)Oc3ccc(NS(=O)(=O)c4ccc(F)cc4)cc3C(=O)N([C@@H](C)CO)C[C@H]2C)cc1 | 103* | -72 | -13 | 105* | 66 | 26 | 103*
O=C(C[C@H]1CC[C@H]2[C@@H](COC[C@@H](O)CN2S(=O)(=O)c2ccc(Cl)cc2)O1)NCCN1CCCC1 | -7 | 5 | 6 | nt | nt | nt | nt
COc1ccc(NC(=O)N(C)C[C@H]2OCc3ccccc3-c3ccccc3C(=O)N([C@@H](C)CO)C[C@@H]2C)c(OC)c1 | 3 | -27 | nt | nt | nt | nt | nt
C[C@@H]1CN([C@@H](C)CO)C(=O)c2cc(NC(=O)Nc3cccc4ccccc34)ccc2O[C@@H](C)CCCCO[C@@H]1CN(C)Cc1ccccc1 | 116* | -61 | 7 | 110* | 101* | 27 | ?
C[C@H]1CN([C@@H](C)CO)S(=O)(=O)c2ccc(-c3cncnc3)cc2O[C@H]1CN(C)Cc1cncnc1 | 21 | 37 | 1 | nt | nt | nt | nt
Cc1ccc(S(=O)(=O)Nc2ccc3c(c2)C(=O)N([C@H](C)CO)C[C@@H](C)[C@@H](CN(C)C(=O)C2CCCCC2)OCCCC[C@@H](C)O3)cc1 | 95 | -69 | -4 | nt | nt | nt | nt
COc1ccc(C#Cc2ccc([C@H]3[C@H]4CN(C(=O)Nc5ccccc5F)CCCCN4[C@H]3CO)cc2)cc1 | 120* | -56 | -8 | 106* | 60 | 29 | 33*
CC(C)NC(=O)N1[C@H](CO)[C@@H](c2ccc(C#CC3CCCC3)cc2)[C@@H]1C#N | 99* | -22 | 1 | 103* | 37 | -7 | 11
C[C@H](CO)N1C[C@H](C)[C@@H](CN(C)C(=O)C2CCCCC2)OCCCC[C@H](C)Oc2ccc(NC(=O)c3ccccc3)cc2C1=O | 51 | 44 | -5 | nt | nt | nt | nt
C[C@H](CO)N1C[C@H](C)[C@H](CN(C)S(=O)(=O)c2ccsc2)OCc2ccccc2-c2c(n(C)c3ccccc23)C1=O | 68 | -71 | 1 | nt | nt | nt | nt
CC(C)C#Cc1cnc2c(c1)C(=O)N([C@H](C)CO)C[C@@H](C)[C@H](CN(C)C(=O)Nc1cc(F)ccc1F)O2 | 68 | nt | -6 | nt | nt | nt | nt
C[C@H](CO)N1C[C@H](C)[C@@H](CN(C)C(=O)Nc2cccc3ccccc23)OCCCC[C@H](C)Oc2ccc(NC(=O)Cc3ccccc3)cc2C1=O | 35 | ? | -15 | nt | nt | nt | nt
COc1ccc2c3c(n(C)c2c1)[C@@H](CO)N(C(=O)Nc1ccc(F)cc1)CC31CN(Cc2ccccn2)C1 | nt | -57 | -3 | nt | nt | nt | nt
COc1cccc(C#Cc2ccc([C@@H]3[C@@H](C#N)N(C(=O)C4CCC4)[C@H]3CO)cc2)c1 | 91 | -50 | 15 | nt | nt | nt | nt
CC(C)(C)[S@](=O)N1Cc2cc(C(=O)NCCc3ccncc3)nc(-c3cccc(-c4ccc(C#N)cc4)c3)c2[C@@H]1CCO | 97* | -74 | nt | 112* | 91 | 46* | 39*
COc1ccc(-c2ccc([C@@H]3[C@@H](CO)N(C(=O)NC4CCCC4)[C@H]3C#N)cc2)cc1 | ? | -34 | 8 | 30 | -5 | -2 | -12
SMILES | T cruzi growth-1 | Pf Dd2 inh | C diff HTS | T cruzi growth-2 | T cruzi growth-3 | 3T3 cytotox | 3T3 cytotox 2
O=C(C[C@H]1CC[C@@H]2[C@H](COC[C@H](O)CN2Cc2cc(F)ccc2F)O1)N[C@@H]1CCN(Cc2ccccc2)C1 | 130* | -77 | 1 | 67 | 8 | -18 | -5
C[C@@H]1CN([C@@H](C)CO)C(=O)c2cccc(NC(=O)C3CC3)c2O[C@H]1CN(C)C(=O)Nc1ccc(F)cc1 | 108* | -7 | -4 | 96* | 77 | 25 | 21
C[C@H]1CN([C@@H](C)CO)C(=O)c2cc(C#Cc3cccc(F)c3)cnc2O[C@H]1CN(C)C(=O)C1CCC1 | -227 | -48 | 4 | nt | nt | nt | nt
COc1ccc(CN(C)C[C@H]2OCCCC[C@H](C)Oc3ccc(NC(=O)Nc4ccc(C(F)(F)F)cc4)cc3C(=O)N([C@H](C)CO)C[C@H]2C)cc1 | 48 | -69 | -26 | nt | nt | nt | nt
C[C@H](CO)N1C[C@H](C)[C@@H](CN(C)S(=O)(=O)c2ccc(C#N)cc2)OCc2ccccc2-c2c(n(C)c3ccccc23)C1=O | ? | -62 | nt | 112* | 71 | 14 | 19
N#Cc1cccc(-c2ccc([C@@H]3[C@@H](CO)N4CCCCN(C(=O)Nc5ccc(F)cc5)C[C@H]34)cc2)c1 | 93 | -8 | 1 | nt | nt | nt | nt
C[C@@H]1CN([C@@H](C)CO)C(=O)c2cc(NC(=O)c3ccncc3)ccc2O[C@@H](C)CCCCO[C@@H]1CN(C)C(=O)c1ccccc1 | 48 | -13 | -1 | nt | nt | nt | nt
CN(C)C(=O)C[C@H]1CC[C@H]2[C@@H](COc3ccc(NC(=O)Nc4cccc(Cl)c4)cc3C(=O)N2C)O1 | 22 | 6 | 0 | nt | nt | nt | nt
CS(=O)(=O)N1CCCCN2[C@H](CO)[C@H](c3ccc(C4=CCCC4)cc3)[C@@H]2C1 | 51 | 23 | -3 | nt | nt | nt | nt
